Results from PubChem BioAssay (NCATS).
Records with an inconclusive call do not appear. A call without a number means that no potency is given here. The source made the active and inactive calls. The call rests on the fitted dose curve; in most records, active means well fitted inhibition curve with a large enough effect; inconclusive means small, poorly fitted or top-dose-only effect; inactive means flat fitted curve, though single readings scatter.

Biological target: Calcium and integrin-binding protein 1 (Homo sapiens) (UniProt Q99828)
Assay: Primary qHTS for Identification of Calcium Integrin Binding Protein 1 (CIB1) Competitor (AID 1508620);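 further: GST tagged CIB1 binding a fluorescein labelled alphaIIb integrin peptide tracer; top concentration of the series differs between compounds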
Conditions: CIB1-GST / FITC-alphaIIb peptide fluorescence polarization; series mostly up to 57.7 µM
How it was run: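 CIB1-GST (1 uM final) and compound incubated 15 min at room temperature before adding FITC-alphaIIb peptide tracer (100 nM final). Competition for binding read by fluorescence polarization (ex 480, em 540) after another 15 min at room temperature.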

Chain of Calcium and integrin-binding protein 1 (Homo sapiens) (Q99828 whole entry, looked up): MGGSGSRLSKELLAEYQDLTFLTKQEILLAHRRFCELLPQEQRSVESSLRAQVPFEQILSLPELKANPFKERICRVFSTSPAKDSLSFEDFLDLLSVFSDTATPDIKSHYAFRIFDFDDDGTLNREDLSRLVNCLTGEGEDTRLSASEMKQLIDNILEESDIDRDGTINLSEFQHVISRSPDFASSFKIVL

| Compound | Potency |
| --- | --- |
| C=C1C(OC(C)=O)C(=O)C2C(C)(C)C(OC(C)=O)CCC2(C)C1CC(OC(C)=O)/C(C)=C/COC(C)=O (stereo not given) | inactive |
| CC(/C=C/C1(O)C(C)CC(O)CC1(C)C)OC1OC(CO)C(O)C(O)C1O (stereo not given) | inactive |
| C[C@@H]1O[C@@H](OC[C@H]2O[C@@H](OCCc3ccccc3)[C@H](O)[C@@H](O)[C@@H]2O)[C@H](O)[C@H](O)[C@H]1O | inactive |
| CC1OC(OC2C(C)OC(OC3C(OC(=O)/C=C/c4ccc(O)cc4)C(CO)OC(OC4(COC(=O)/C=C/c5ccc(O)cc5)OC(CO)C(O)C4O)C3OC3OCC(O)(CO)C3O)C(O)C2O)C(O)C(O)C1O (stereo not given) | inactive |
| C=C(C(=O)O)C1CCC(C)C2CCC(=O)OC2(C)C1 (stereo not given) | inactive |
| CC(C)(O)C1CCC2(C)C3C(O)C4C(C13)C42CO (stereo not given) | inactive |
| C/C=C1/[C@H](O[C@@H]2O[C@H](CO)[C@@H](O)[C@H](O)[C@H]2O)OC=C(C(=O)OC)[C@H]1CC(=O)O[C@@H]1O[C@H](CO)[C@@H](O)[C@H](O)[C@H]1O | inactive |
| CC(C)=CCC/C(C)=C/CC/C(C)=C/CC[C@]1(C)CCc2cc(O)cc(C)c2O1 | inactive |
| CC(/C=C/C1(O)C2(C)COC1(C)CC(=O)C2)O[C@@H]1O[C@H](CO)[C@@H](O)[C@H](O)[C@H]1O (stereo not given in full) | inactive |
| COc1cc(/C=C/C(=O)OC(C)(C)C(OC2OC(CO)C(O)C(O)C2O)C(=O)OCc2ccc(OC3OC(CO)C(O)C(O)C3O)cc2)ccc1O (stereo not given) | inactive |
| CC1=CC(=O)C2C(C)(C)CCCC2(C)C12CCC1(COC(=O)C1)O2 (stereo not given) | inactive |
| COc1c2c(c(C)c3c1C(=O)OC3)OC1(C)CC(O)C3(O)C(C)(C)OC(=O)CCC3(C)C1C2 (stereo not given) | inactive |
| OCC1OC(Oc2cc(O)c3c(c2)OC(c2ccc(O)cc2)C(O)C3)C(O)C1O (stereo not given) | inactive |
| COc1ccc(C2=CC(=O)OC2Cc2ccc(O)cc2)c(O)c1 (stereo not given) | inactive |
| COc1cc(C/C(=C/NC(C)=O)N(CC(=O)Cc2ccccc2)C(C)=O)cc2c1OCO2 | inactive |
| C/C=C(\C)C(=O)O[C@H]1[C@H](O)[C@]2(COC(C)=O)[C@H](O)C[C@]3(C)C(=CCC4[C@@]5(C)CC[C@H](O[C@@H]6O[C@H](C(=O)O)[C@@H](O[C@@H]7O[C@H](CO)[C@@H](O)[C@H](O)[C@H]7O)[C@H](O)[C@H]6O[C@@H]6O[C@H](CO)[C@@H](O)[C@H](O)[C@H]6O)[C@](C)(CO)C5CC[C@]43C)[C@@H]2CC1(C)C (stereo not given in full) | inactive |
| C=C1[C@@H]2[C@H]3OC(=O)C(=C)[C@@H]3CC[C@@](C)(O)[C@@H]2C[C@@H]1O[C@@H]1O[C@H](CO)[C@@H](O)[C@H](O)[C@H]1O | inactive |
| C=C[C@H]1[C@H](O[C@@H]2O[C@H](CO)[C@@H](O)[C@H](O)[C@H]2O)OC=C(C(=O)OC)[C@H]1C[C@@H]1N[C@H](C(=O)O)Cc2c1[nH]c1ccccc21 | inactive |
| COc1ccccc1CC(C(=O)O)N(C)C(=O)c1ccccc1 (stereo not given) | inactive |
| CC(C)C1=CC2=CCC3[C@](C)(CCC[C@@]3(C)C(=O)O)C2CC1=O (stereo not given in full) | inactive |
| C/C=C/C=C/C(CC(=O)O)Nc1ccc(C=O)cc1 (stereo not given) | inactive |
| CC1=CCC2C(C)(CO)CCCC2(C)C1CC12OC1C(O)C(CO)=CC2O (stereo not given) | inactive |
| CCCCCCc1cccc(NC(=O)[C@H](N)CCP(=O)(O)O)c1 | inactive |
| CC[C@H]1OC(=O)[C@H](C)[C@@H](OC2C[C@@](C)(OC)[C@@H](O)[C@H](C)O2)[C@H](C)[C@@H](OC2O[C@H](C)C[C@H](NC)[C@H]2O)[C@](C)(O)C[C@@H](C)CN(C)[C@H](C)[C@@H](O)[C@]1(C)O (stereo not given in full) | inactive |
| CC(C)CC(=O)O[C@@H]1OC=C(CO[C@@H]2O[C@H](CO[C@@H]3O[C@H](CO)[C@@H](O)[C@H](O)[C@H]3O)[C@@H](O)[C@H](O)[C@H]2O)[C@H]2C[C@H](O)[C@@H](CO)[C@@H]12 | inactive |
| COc1cc2c(cc1O)C1(OC)Cc3ccc4c(c3C1N(C)CC2)OCO4 (stereo not given) | inactive |
| CCC[C@@H]1C[C@@H](C(=O)N[C@H](C(C)Cl)[C@H]2O[C@H](SC)[C@H](O)[C@@H](O)[C@H]2O)N(C)C1 (stereo not given in full) | inactive |
| C=CC1(C)CC2=CCC3C(C)(C(=O)O)CCCC3(C)C2CC1OC(C)=O (stereo not given) | inactive |
| NC(=O)[C@H]1CCCCc2c1[nH]c1ccc(Cl)cc21 | inactive |
| CC12CCC3C(C)(C)C(O)CCC3(C)C1Cc1c(oc(C(=O)O)cc1=O)O2 (stereo not given) | inactive |
